The campaign covered roughly 340,000 compounds. About 530 (0.16%) were called active. Inconclusive results (about 2%) are left out. This is one part of a sample in which actives are shown more often than they occur. A number with no mark means an inactive call. No stated cut-off is given here; in the data, active means activity change below about -80%; inconclusive means between about -30% and that limit; inactive means weaker than that.
Experiment: Small Molecules that selectively kill Giardia lamblia: qHTS;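 further: parasites exposed to compound for two days anaerobically before the ATP read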
Conditions: Giardia lamblia trophozoite viability; at 7.66 µM; stronger effect = lower value
Summary of the method: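 ATP-content bioluminescence gauges trophozoite survival. Cells (100/well) receive compound and incubate anaerobically for 48 hrs at 37 deg C; detection reagent follows for 15-30 min at room temperature.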
On the % scale 0 is the no-effect control and ±100 the full control effect.

| SMILES | activity change |
| --- | --- |
| CN1C(=O)c2ccc(C(=O)Nc3ccc(Br)cn3)cc2C1=O | 6.68% |
| Oc1ccc(Cl)cc1C1C=C(c2ccc3c(c2)OCO3)NC(c2c(F)cccc2Cl)N1 (stereo unspecified) | -23.4% |
| CC(C)Cn1c(N)c(C(=O)COC(=O)C2CCCN2C(=O)c2cccs2)c(=O)n(C)c1=O (stereo unspecified) | 20.2% |
| Cc1ccc(Nc2c(-c3ccc(C)s3)nc3ccccn23)cc1 | 1.31% |
| CCOCCCNC(=O)C(NC(=O)CNC(=O)c1ccccc1)c1ccc(OC)cc1 (stereo unspecified) | -20.4% |
| O=c1c([N+](=O)[O-])cccn1Cc1ccc(F)cc1Cl | -94.3% (active) |
| O=C(NCCc1ccco1)c1ccc(OCc2cn3ccccc3n2)cc1 | -6.02% |
| CN(C)S(=O)(=O)c1cc(C(=O)Nc2ccn(C)n2)c(Cl)cc1Cl | 4.66% |
| O=[N+]([O-])c1ncc(Br)cc1Nc1ccccc1 | -90.1% (active) |
| COc1ccc(S(=O)(=O)N2CCOCC2)cc1NC(=O)Cc1c(F)cccc1Cl | 0.481% |
| O=C(O)C1CC=CC2CCN(C3CCCCC3)C(=O)C21 (stereo unspecified) | -16.4% |
| Cc1ccc(S(=O)(=O)N2CCN(C(=O)CSc3cc(C)ccc3C)CC2)c(C)c1 | -9.03% |
| COc1ccc2nc(N3CCN(C(=O)c4ccc([N+](=O)[O-])o4)CC3)sc2c1 | -98.8% (active) |
| CC(C)(C)c1cc(C(=O)N/N=C/c2ccc([N+](=O)[O-])s2)n[nH]1 | -93% (active) |
| O=C(c1ccc2c(=O)n(Cc3ccco3)c(=S)[nH]c2c1)N1CCCC1 | 4.07% |
| CCOc1ccc(C(C)=O)cc1CSc1nnc(-c2ccncc2)n1CCOC | 1.79% |
| CCCCCCC1(C)NC(c2ccc3c(c2)OCO3)=CC(c2ccccc2O)N1 (stereo unspecified) | -22.5% |
| COC(=O)[C@]1(C)N[C@H](c2ccc(-c3ccc(Cl)c(Cl)c3)cc2)[C@@H]2C(=O)N(C)C(=O)[C@@H]21 | -3.14% |
| Cn1c(-c2ccco2)nc2cc3ccccc3cc21 | -82.6% (active) |
| CC(=O)N1CCc2c(sc(NC(=O)CCS(=O)(=O)c3ccccc3)c2C#N)C1 | -1.29% |
| COc1ccc(CCn2c3c(c(=O)[nH]c2=S)CN(C(C)C)CN3)cc1OC | -2.67% |
| COc1ccccc1Nc1cc(C(=O)NCCCN(C)C2CCCCC2)c2ccccc2n1 | -11.5% |
| CCOc1cc2[nH]c(=O)n(CCC(=O)NCc3ccc(OC)cc3)c(=O)c2cc1OCC | -9.64% |
| C=CCNC(=O)c1ccc2nc(-c3ccco3)c(-c3ccco3)nc2c1 | -26.3% |

| SMILES | activity change |
| --- | --- |
| O=C(c1cccc(F)c1)N1CCN(c2ccc([N+](=O)[O-])c(N3CCCCC3)c2)CC1 | 5.61% |
| Cc1ccc2ccc3c(c2n1)NS(=O)(=O)c1ccccc1-3 | -5.37% |
| O=C(NCCCN1CCOCC1)c1cn(-c2ccccc2)nc1-c1ccc(F)cc1 | -14.8% |
| Cc1ccc(-c2nc(=N)sn2Cc2ccccc2)cc1 | 24.2% |
| COc1ccc(S(=O)(=O)N2CCN(c3ccc(F)cc3)CC2)cc1-c1noc(C)n1 | 5.27% |
| COc1ccc(C2Nc3ccc(NC(=O)COC(C)=O)cc3C(=O)N2Cc2ccccc2)cc1COc1ccc(NC(C)=O)cc1 (stereo unspecified) | 26.7% |
| COc1ccc(-n2cnc3cc(NCc4ccco4)ccc32)cc1 | -16.4% |
| COC(=O)C(CC(C)C)NS(=O)(=O)c1cc(Br)ccc1Br (stereo unspecified) | -10.7% |
| CCCNC(=O)c1onc(CSc2ccc(F)cc2)c1C(=O)NC(C)C | 23.4% |
| CCOCN(C(=O)Cn1c(C(C)O)nc2ccccc21)c1c(C)cccc1CC (stereo unspecified) | 8% |
| COc1ccc(CN(Cc2ccccc2)C(=O)c2ccc(O)cc2)cc1COc1ccc(NC(C)=O)cc1 | 41.3% |
| O=C(/C=C/c1ccc([N+](=O)[O-])o1)NNC(=O)c1ccc(F)cc1 | 2.18% |
| CC(=O)OCC(NC(=O)C(Cc1ccccc1)NC(=O)OC(C)(C)C)C1OC(n2ccc(=O)[nH]c2=O)C(OC(C)=O)C1OC(C)=O (stereo unspecified) | -16.1% |
| CCCC1OC23CCCCC2C(C#N)(C#N)C1(C#N)C(=N)O3 (stereo unspecified) | 1.74% |
| CN(CCO)c1ccc(/C=N/Nc2nncc3ccccc23)cc1 | -87.9% (active) |
| O=C(NCc1ccccn1)[C@]1(C(F)(F)F)C[C@H](CCc2ccccc2)CCCO1 | -0.242% |
| COc1ccc(C2NC(=O)N(C)C(C)=C2[N+](=O)[O-])cc1 (stereo unspecified) | 22.3% |
| NC(CSC1(c2ccccc2)c2ccccc2-c2ccccc21)C(=O)O (stereo unspecified) | -0.132% |
| O=[N+]([O-])c1ccc(C=Nc2ccc(Cl)cc2Cl)s1 | 12% |
| COc1ccc2c(c1)CC[C@@H]1[C@@H]2CC[C@]2(C)C(=O)CC[C@@H]12 | 2.55% |
| C=CCSc1nnc(N2C(=O)C(O)=C(C(=O)c3ccco3)C2c2ccc(F)cc2)s1 (stereo unspecified) | -13.6% |
| c1ccc2c(C[n+]3csc4ccccc43)cccc2c1 | 3.49% |
| O=C(N/N=C/c1ccc([N+](=O)[O-])o1)c1cn(-c2ccccc2)nc1-c1ccc(F)cc1 | -93% (active) |
| CCOc1ccc(NC(=O)CN(C)C(=O)Cn2c(=O)cnc3ccccc32)cc1OCC | 3.18% |

| SMILES | activity change |
| --- | --- |
| O=C(Nc1cccc(Cl)c1)c1cc(S(=O)(=O)N2CCCCC2)c[nH]1 | -28.5% |
| CC(C)Cc1nnc(NC(=O)CCc2ccccc2)s1 | -6.99% |
| CN(CCC#N)c1ncnc2scc(-c3ccccc3)c12 | -2.98% |
| CCOC(=O)C1CCCN(C(=O)COc2ccc(N(C)S(=O)(=O)c3ccc(C)cc3)cc2)C1 (stereo unspecified) | -1.39% |
| O=C(Nc1cccc([N+](=O)[O-])c1)c1ccc2c(c1)OCO2 | 7.08% |
| Cc1noc(C)c1NC(=O)Nc1cccc2c1O[C@H](CN(C)C(=O)Nc1ccccc1)[C@@H](C)CN([C@H](C)CO)C2=O | 8.07% |
| CC1(C)CCc2cc(S(=O)(=O)N3CCN(c4nc(-c5cccs5)nc5ccccc45)CC3)ccc2O1 | -0.147% |
| Cn1c(SCC(=O)Nc2ccc(Br)cc2F)nnc1-c1ccco1 | -12.3% |
| O=[N+]([O-])/C=C1\CCCCCN1 | -16.8% |
| CC(C)=CCN1CCN(CCCc2ccccc2)CC1CCO (stereo unspecified) | 23.8% |
| COc1cc2nc(CN(C)Cc3ccc(F)cc3)[nH]c(=O)c2cc1OC | 1.83% |
| CC1(C)OC(=O)N2CCc3ccccc3C21C (stereo unspecified) | -12.9% |
| CCOC(=O)c1cc(OC(=O)c2ccccc2Cl)n(-c2ccccc2)n1 | 20.6% |
| COC(=O)C1=C(C)N(C)C(=S)NC1c1ccccc1 (stereo unspecified) | -6.21% |
| CCN(CC)C(=O)COc1coc(CN2CCN(Cc3ccccc3)CC2)cc1=O | -13.6% |
| Cc1ccc(CNC(=O)C2(C(F)(F)F)C/C(=C\CCO)CCCO2)o1 (stereo unspecified) | -14.6% |
| COc1ccc(C2/C=C\CN(C(=O)c3ccc(C)cc3)C(Cc3ccccc3)C(=O)N2Cc2ccc(F)cc2)cc1 (stereo unspecified) | 28.8% |
| Cc1ccc(-c2nnc3ccc(SCC(N)=O)nn23)cc1 | 5.27% |
| COc1cc(OC)c2c(c1C(CCN1CCCCC1)c1ccc(N(C)C)cc1)OC(=O)CC2c1ccc(N(C)C)cc1 (stereo unspecified) | 7.67% |
| C=CCn1c(CCNC(=O)c2ccccc2F)nnc1SCC(=O)Nc1ccc(OC)cc1 | 1.96% |
| C=CCCN(C(Cc1ccccc1)C(=O)OC)S(=O)(=O)c1cc(Br)ccc1Br (stereo unspecified) | -13% |
| CCOc1ccc(N(C)Cc2cc(=O)oc3ccc(OC)cc23)cc1 | 0.548% |
| COc1ccc2c(C)cc(SCC(=O)NCC3CCCO3)nc2c1 (stereo unspecified) | -1.83% |
| COc1cc(SC)ccc1C(=O)N(Cc1ccccc1)c1ccccc1 | -27.1% |

| SMILES | activity change |
| --- | --- |
| NC(=O)c1ncn([C@@H]2O[C@H](CN=C3NS(=O)(=O)c4ccccc43)[C@@H](O)[C@H]2O)n1 | -14.2% |
| CN(c1ccccc1)S(=O)(=O)c1cccc(NC(=O)Cc2c(F)cccc2Cl)c1 | 6.09% |
| Brc1nc2ncnc(NCc3ccco3)c2[nH]1 | -4.89% |
| C=C1CCN(C(CC(C)C)C(=O)NCc2cc(OC)c(OC)c(OC)c2)S(=O)(=O)c2ccccc21 (stereo unspecified) | -2.48% |
| CCOc1ccc(S(=O)(=O)N2CCN=C2Cc2ccccc2)cc1C | -28.6% |
| COC(=O)N/N=C/c1c[n+]([O-])c2ccccc2[n+]1[O-] | -80.1% (active) |
| COc1ccc(OCCn2ccnc2C)cc1 | 8.15% |
| CN(c1ccc2nc3ccccc3c(=O)n2n1)C1CCCCC1 | -82.4% (active) |
| C/C(=N\Nc1nncc2ccccc12)c1ccc(Cl)c([N+](=O)[O-])c1 | -7.6% |
| O=C(c1ccc2nc(N3CCOCC3)sc2c1)N1CCN(c2ccc(Cl)cc2)CC1 | -10.4% |
| CC1C/C(=N/NC(=O)c2cccs2)CC(C)(C)C1 (stereo unspecified) | 4.93% |
| COc1ccc2nc(N3C(=O)C(O)=C(C(=O)c4ccco4)C3c3ccco3)sc2c1 (stereo unspecified) | 1.49% |
| COc1cc(SC)ccc1C(=O)Nc1nc(C)cs1 | -94.7% (active) |
| CC1(C)c2[nH]c3ccccc3c2C[C@H]2C(=O)N(N)CC(=O)N21 | -11.4% |
| Cc1cc(C)cc(OCC(=O)Nc2cc(NC(=O)COc3cc(C)cc(C)c3)cc(C(=O)O)c2)c1 | -12.2% |
| CC1CC(C)CN(c2oc(-c3ccc(OCc4ccc(Cl)cc4)cc3)nc2C#N)C1 (stereo unspecified) | 25.3% |
| O=C(O)C1CCC(CNS(=O)(=O)c2ccc(Br)cc2)CC1 (stereo unspecified) | 18.6% |
| O=c1onc(-c2c(F)cccc2F)n1-c1ccccc1Cl | -18.5% |
| CN(CC(=O)Nc1ccc(OC(F)(F)F)cc1)C(=O)C1CCC1 | 29.9% |
| C[C@H](CO)N1C[C@H](C)[C@H](CN(C)C(=O)Nc2ccc(C(F)(F)F)cc2)Oc2c(NC(=O)c3ccncc3)cccc2C1=O | -89.7% (active) |
| COc1ccc(S(=O)(=O)N2CCC(C(=O)OCC(=O)c3ccccc3)CC2)cc1[N+](=O)[O-] | -0.271% |
| CCOc1ccc(NC(=O)CSc2nnc3c(n2)[nH]c2ccc(S(=O)(=O)N4CCOCC4)cc23)cc1 | -27.7% |
| CCc1nn(CC(=O)N2CCN(CC)CC2)c(=O)c2cccn12 | -17.4% |
| c1ccc2cc3c(NCCN4CCOCC4)ccnc3cc2c1 | -97.2% (active) |

— PubChem BioAssay AID540267 (National Center for Advancing Translational Sciences (NCATS), 2011)
